Values joined by “and” are separate entries in the source; they are usually repeats but may differ in a detail not shown here. Identical values can stand only once. The campaign covered roughly 5,500 compounds. About 2,000 (36%) were called active. Roughly 18% stayed inconclusive and do not appear here. No stated cut-off is given here; in the data, active means normalized growth mostly below about 0.91 (no sharp cut-off); inconclusive means no clear call, values can overlap the other calls; inactive means mostly above about 0.92. Some of the results follow.
Assay: chemical genetic growth profiling, strain panel (AID 1159580);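 further: tested at 20 µM; growth read once vehicle control cultures reached saturation at 30 °C; 1 = growth at the plate median or of vehicle wells; lower values mean less growth of the strain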
Conditions: S. cerevisiae deletion strains, growth OD

Measured: normalized growth

Cc1cc(C(C)(C)C)c(O)c(C)c1CC1=NCCN1
inactive: locus YAL013W, strain DEP1, hits give low values 0.986 and 1.02 | locus YAL021C, strain ccr4, hits give low values 1.01 | locus YAL026C, strain drs2, hits give low values 1 | locus YAL030W, strain snc1, hits give low values 1.01 | locus YAL040C, strain CLN3, hits give low values 1.01 | locus YBL061C, strain skt5, hits give low values 1.02 | locus YBR009C, strain hhf1, hits give low values 1.01 | locus YBR021W, strain FUR4, hits give low values 1 | locus YBR023C, strain chs3, hits give low values 1.02 | locus YBR171W, strain sec66, hits give low values 1.02 | locus YBR229C, strain ROT2, hits give low values 1 | locus YBR231C, strain swc5, hits give low values 0.998 | locus YBR279W, strain paf1, hits give low values 0.993 | locus YCL011C, strain gbp2, hits give low values 1.01 | locus YCL016C, strain dcc1, hits give low values 1.02 | locus YCL029C, strain bik1, hits give low values 1.02 | locus YCL061C, strain MRC1 (second series), hits give low values 1 | locus YCL061C, strain MRC1, hits give low values 1.01 | locus YCL069W, strain vba3, hits give low values 1 | locus YCR088W, strain abp1, hits give low values 1 | locus YDL005C, strain med2, hits give low values 0.998 | locus YDL035C, strain GPR1, hits give low values 1 | locus YDL040C, strain nat1, hits give low values 1 | locus YDL074C, strain BRE1, hits give low values 0.98 | locus YDL101C, strain DUN1, hits give low values 1 | locus YDL134C, strain PPH21, hits give low values 0.997 | locus YDL185W, strain tfp1, hits give low values 1.01 | locus YDL192W, strain arf1, hits give low values 1.02 | locus YDR001C, strain nth1, hits give low values 0.993 | locus YDR069C, strain doa4, hits give low values 1.01 | locus YDR101C, strain arx1, hits give low values 0.993 | locus YDR137W, strain rgp1, hits give low values 1.06 | locus YDR150W, strain NUM1, hits give low values 1 | locus YDR159W, strain sac3, hits give low values 0.991 | locus YDR162C, strain NBP2, hits give low values 0.991 | locus YDR195W, strain ref2 0.99 | locus YDR297W, strain sur2, hits give low values 1 | locus YDR318W, strain mcm21, hits give low values 1.01 | locus YDR334W, strain swr1, hits give low values 1.01 | locus YDR335W, strain msn5, hits give low values 1 | locus YDR363W, strain ESC2, hits give low values 1.01 | locus YDR388W, hits give low values 1 | locus YDR392W, strain spt3, hits give low values 0.954 | locus YDR502C, strain sam2, hits give low values 1 | locus YEL003W, strain gim4, hits give low values 0.981 | locus YEL037C, strain rad23, hits give low values 1 | locus YEL061C, strain CIN8 (second series), hits give low values 0.998 | locus YEL061C, strain CIN8, hits give low values 0.997 | locus YER002W, strain NOP16, hits give low values 0.998 | locus YER015W, strain faa2, hits give low values 0.998 | locus YER016W, strain bim1, hits give low values 1 | locus YER110C, hits give low values 1.02 | locus YER111C, strain swi4, hits give low values 1 | locus YER155C, strain BEM2 (second series), hits give low values 0.991 | locus YER155C, strain BEM2, hits give low values 0.996 | locus YER167W, strain BCK2, hits give low values 0.998 | locus YFR010W, strain ubp6, hits give low values 0.999 | locus YGL078C, strain dbp3, hits give low values 1.01 | locus YGL086W, strain mad1, hits give low values 1 | locus YGL167C, strain pmr1, hits give low values 1 | locus YGL173C, strain kem1, hits give low values 1.01 | locus YGL227W, strain vid30, hits give low values 1 | locus YGL240W, strain doc1, hits give low values 0.992 | locus YGL248W, strain PDE1, hits give low values 1 | locus YGL253W, strain hxk2, hits give low values 1.01 | locus YGR078C, strain PAC10, hits give low values 1 and 0.998 | locus YGR135W, strain pre9, hits give low values 1.01 | locus YGR229C, strain SMI1, hits give low values 1.01 | locus YGR252W, strain gcn5, hits give low values 0.967 | locus YHR013C, strain ard1, hits give low values 1.01 | locus YHR027C, strain rpn1, hits give low values 1.02 | locus YHR030C, strain SLT2, hits give low values 0.998 and 0.968 | locus YHR079C, strain IRE1 (second series), hits give low values 1.01 | locus YHR079C, strain IRE1, hits give low values 0.977 | locus YHR094C, strain hxt1, hits give low values 0.994 | locus YHR129C, strain ARP1, hits give low values 1.01 | locus YHR142W, strain chs7, hits give low values 0.997 | locus YHR200W, strain rpn10, hits give low values 0.994 | locus YIL066C, strain RNR3, hits give low values 1 | locus YIL073C, strain SPO22, hits give low values 1.04 | locus YIL125W, strain kgd1, hits give low values 1 | locus YIR030C, strain dcg1, hits give low values 1.01 | locus YJL092W, strain hpr5, hits give low values 1.01 | locus YJL095W, strain BCK1 (second series), hits give low values 1.01 | locus YJL095W, strain BCK1, hits give low values 1 and 0.981 | locus YJL115W, strain asf1, hits give low values 1 | locus YJL129C, strain trk1, hits give low values 0.993 | locus YJL134W, strain LCB3, hits give low values 0.997 | locus YJL154C, strain vps35, hits give low values 1 | locus YJL164C, strain tpk1, hits give low values 1 | locus YJL166W, strain qcr8, hits give low values 1.01 | locus YJL168C, strain set2, hits give low values 1.01 | locus YJL187C, strain SWE1 (second series), hits give low values 1 | locus YJL187C, strain SWE1, hits give low values 1 | locus YJR043C, strain POL32, hits give low values 0.982
